Some test systems named below: DU-145 prostate; K-562 leukemia; MALME-3M melanoma; MDA-MB-231 breast; RXF 393 renal; SF-268 CNS; SF-295 CNS; SF-539 CNS; UACC-257 melanoma; M14 melanoma.
Assay in all cases: NCI-60 one-dose screen, 48 h (100 = growth as untreated, 0 = no growth, -100 = all killed)
Holding throughout (details): 10 µM unless noted

“And” between values parts separate entries of the source, which are not always exact repeats. Equal values may be shown once. This is part of a sample that, as a whole, favours compounds with a hit. Of some 83,000 tested, about 20% had one in any assay.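 Activity criterion: percent growth below 10, measured after cells in 96-well plates were exposed to a single compound concentration for 48 hours.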 Values without a mark were called inactive. The source made the active and inactive calls.

With `COc1ccc(C(=O)c2cc(C(C)=O)c3c(C)cc(C)cn23)cc1`, the growth with DU-145 prostate is 66.9%; in the experiment with K-562 leukemia it was 86.4%; in the experiment on MALME-3M melanoma it was 72.1%; in the experiment with MDA-MB-231 breast it was 75.3%; in the experiment with RXF 393 renal, 8.06% (active); in the experiment with SF-268 CNS, 23.5%. For the same compound, the growth with SF-295 CNS was 31%; with SF-539 CNS it was 23.8%; in the experiment on UACC-257 melanoma, 79.2%; with M14 melanoma it was 84.9%.
On to `CCOc1ccc2[nH]c(=O)c(C(c3nnnn3CC3CCCO3)N3CCN(Cc4ccccc4)CC3)cc2c1` (stereo not given), for which the growth in the experiment on DU-145 prostate was 93.6%; in the experiment with K-562 leukemia it was 111%; in the experiment with MALME-3M melanoma, 65%; in the experiment with MDA-MB-231 breast, 61.6%; in the experiment with RXF 393 renal, 58.7%; in the experiment with SF-268 CNS, 55.5%. Besides, the growth was 57.6% with SF-295 CNS, 57.6% with SF-539 CNS, 113% with UACC-257 melanoma and 94.3% in the experiment with M14 melanoma.
In the case of `COC(=O)c1ccc(-c2c(-c3ccccc3)c(F)c3oc(C(=O)OC)c(N)c3c2-c2ccccc2)cc1`, the growth is 104% in the experiment on DU-145 prostate; 85.1% in the experiment with K-562 leukemia; 99.9% in the experiment with MALME-3M melanoma; 99.3% in the experiment on MDA-MB-231 breast; 95.6% in the experiment on RXF 393 renal; 91.6% in the experiment with SF-268 CNS. The growth in the experiment with SF-295 CNS is 89.7%; with SF-539 CNS, 90%; in the experiment on UACC-257 melanoma, 111%; with M14 melanoma it was 98.2%.
Turning to `COc1cc(C=O)ccc1Oc1nc(Nc2ccc(F)cc2)nc(N(C)C)n1`, the growth with DU-145 prostate is 90% and 72.7%; with K-562 leukemia, 55.6% and 35.2%; in the experiment with MALME-3M melanoma it was 75.8% and 82.1%; with MDA-MB-231 breast, 90.1% and 76.2%; in the experiment on RXF 393 renal, 91.9% and 64.9%; in the experiment with SF-268 CNS, 73.2% and 66.9%. Also, the growth is 65.5% and 82.7% in the experiment with SF-295 CNS; 92.9% and 42.8% in the experiment with SF-539 CNS; 57.7% and 102% in the experiment on UACC-257 melanoma; 93.4% and 65.3% in the experiment with M14 melanoma.
For `COc1ccc(CCC2NCCc3c(Br)c4c(c(OC)c32)OCO4)cc1` (stereo not given), the growth is 33.8% with DU-145 prostate; 6.12% (active) in the experiment with K-562 leukemia; 23.4% with MALME-3M melanoma; 10.9% in the experiment on MDA-MB-231 breast; -17.3% (active) with RXF 393 renal; 20.3% with SF-268 CNS. Further, the growth with SF-295 CNS is 4.87% (active); in the experiment with SF-539 CNS it was -39.4% (active); in the experiment on UACC-257 melanoma it was 37.5%; in the experiment with M14 melanoma, -30.7% (active).
Turning to `Nc1cc(-c2c[nH]c3ccc(F)cc23)nc2cc(-c3c[nH]c4ccccc34)nn12`, the growth is 26.9% in the experiment on DU-145 prostate; 5.2% (active) in the experiment with K-562 leukemia; -28% (active) with MALME-3M melanoma; -65.5% (active) in the experiment on MDA-MB-231 breast; 36.5% in the experiment on RXF 393 renal; 35.4% in the experiment on SF-268 CNS. The growth is -66% (active) with SF-295 CNS, -74.8% (active) with SF-539 CNS, -63.3% (active) with UACC-257 melanoma and -23.1% (active) with M14 melanoma.
For the compound `COc1ccc2[nH]cc(-c3cc(N)n4nc(-c5c[nH]c6ccccc56)cc4n3)c2c1`, the growth in the experiment with DU-145 prostate is 42.6%; with K-562 leukemia, 3.51% (active); in the experiment with MALME-3M melanoma, -93.4% (active); in the experiment on MDA-MB-231 breast it was -69.9% (active); in the experiment on RXF 393 renal, -72.2% (active); in the experiment with SF-268 CNS, 80.4%. The growth in the experiment on SF-295 CNS was -75.9% (active); with SF-539 CNS it was -95.2% (active); in the experiment with UACC-257 melanoma, -92.3% (active); in the experiment on M14 melanoma, -58.6% (active).
As for `CSc1ccc(OCc2nc3ccccc3n2-c2cccc(NS(C)(=O)=O)c2)cc1`, the growth with DU-145 prostate is 103% and 67.1%; with K-562 leukemia, 94.4% and 106%; in the experiment with MALME-3M melanoma it was 95.3% and 84.1%; in the experiment on MDA-MB-231 breast it was 118% and 57.3%; in the experiment with RXF 393 renal, 81.7% and 84.1%; with SF-268 CNS it was 92.4% and 101%. Also, the growth was 106% and 96.5% in the experiment with SF-295 CNS; 93.2% and 89.5% in the experiment with SF-539 CNS; 116% and 107% in the experiment on UACC-257 melanoma; 119% and 81.6% in the experiment with M14 melanoma.
For the compound `O=c1[nH]c2ccccc2cc1CSc1ccccc1Nc1nccc(-c2ccc3c(c2)OCO3)n1`, the growth was 85.1% in the experiment with DU-145 prostate; 87.6% with K-562 leukemia; 80.2% in the experiment with MALME-3M melanoma; 85.4% with MDA-MB-231 breast; 81.5% in the experiment with RXF 393 renal; 63.2% in the experiment on SF-268 CNS. Moreover, the growth in the experiment with SF-295 CNS is 75.3%; in the experiment with SF-539 CNS it was 63.9%; in the experiment with UACC-257 melanoma, 94.4%; with M14 melanoma, 89.3%.
With `CN(CCSSCCN1CCOCC1)C(=O)Oc1cc2c(c3ccccc13)[C@H](CCl)CN2C(=O)c1cc2cc(OCCCN3CCC3)ccc2[nH]1`, the growth in the experiment with DU-145 prostate is -70.8% (active); in the experiment on K-562 leukemia it was -34.6% (active); in the experiment on MALME-3M melanoma, -79.5% (active); with MDA-MB-231 breast it was -23.7% (active); in the experiment with RXF 393 renal, -77.4% (active); with SF-268 CNS it was 3.42% (active). Further, the growth was 1.02% (active) in the experiment with SF-295 CNS, -86.2% (active) with SF-539 CNS, -17.1% (active) with UACC-257 melanoma and -72.5% (active) in the experiment with M14 melanoma.
Turning to `Cc1cccc(-c2ccccc2Oc2ccc3nnc(Cl)n3n2)c1`, the growth in the experiment on DU-145 prostate was 111%; with K-562 leukemia it was 103%; in the experiment on MALME-3M melanoma, 94.4%; with MDA-MB-231 breast it was 107%; in the experiment with RXF 393 renal, 107%; in the experiment with SF-268 CNS, 106%. For the same compound, the growth with SF-295 CNS is 95.3%; with SF-539 CNS, 98.8%; with UACC-257 melanoma, 99%; with M14 melanoma, 97.6%.
Regarding `Cc1ccc(C(=O)C[n+]2cccc3c4ccccc4ccc32)cc1`, the growth is 35.7% with DU-145 prostate; 8.04% (active) with K-562 leukemia; 10.4% with MALME-3M melanoma; 24.2% with MDA-MB-231 breast; 5.94% (active) in the experiment on RXF 393 renal; 42.8% in the experiment on SF-268 CNS. Moreover, the growth with SF-295 CNS was 23.4%; in the experiment on SF-539 CNS it was 25.5%; with UACC-257 melanoma, 5.16% (active); in the experiment on M14 melanoma, 17.6%.

The record behind these values is PubChem BioAssay (NCI).
